Many of the other results were omitted from the sample, so hits are more common in it than they were.
RmlC RmlD mix: inhibitors of RmlC and RmlD coupled enzymes | RmlC/RmlD coupled enzyme inhibition, 384-well mixture HTS | AID 1532 | inhibition, % at 5.5 µM | actives 0.39% (n = 110,000); in the data active means inhibition above about 30%, passing the limit was not always enough; inconclusive means no clear call, values can overlap the other calls
HIV RNase H inh-1: blocks HIV-1 RNase H cleavage of RNA/DNA duplex. P04585. RT-RNase H RNA/DNA duplex cleavage, fluorescence. inhibition, % at 10 µM. actives 1.9% (n = 65,000); in the data active means inhibition above about 50%
HIV RNase H inh-2: confirmation of HIV-1 reverse transcriptase RNase H inhibitors; inhibition, % at 10 µM; Recombinant RT RNase H, fluorescent RNA/DNA duplex cleavage; actives 39% (n = 1,000); shares compounds with HIV RNase H inh-1; in the data active means inhibition above about 48%; inconclusive means no clear call, values can overlap the other calls
* marks the source's active call; other numbers are inactive results.

CCn1c(SCC(=O)NCc2ccccc2)nnc1-c1c[nH]c2ccccc12 was read as RmlC RmlD mix -9.
For Cc1ccc(C2C=C(c3ccccc3)Nc3ncnn32)cc1 (centres undefined) the results were RmlC RmlD mix 10.
For O=C(NCC1CCCO1)c1coc2nc3ccccc3nc12 (centres undefined) the results were RmlC RmlD mix 29 and HIV RNase H inh-1 14.
`COC(=O)CON1C(=O)c2ccccc2C1=O` gave RmlC RmlD mix -16.
CCCCN1CCCC1CNC(=O)c1cc(C#N)c2ccccc2c1OC (centres undefined) was read as RmlC RmlD mix -10.
COCCOC(=O)c1c(C)nc(SCC(=O)Nc2ccc(OC)cc2)c(C#N)c1-c1ccco1 was read as RmlC RmlD mix 25 and HIV RNase H inh-1 -2.
Screening OCC1(O)OC[C@@H](O)[C@H]1O (some centres undefined) returned RmlC RmlD mix 6.
`CCN1N=C(c2cc(Cl)sc2Cl)CSC1=O` gave RmlC RmlD mix 5.
`CCN(CC)c1ccc(C=N/C(C#N)=C(\N)C#N)cc1` gave RmlC RmlD mix 14, HIV RNase H inh-1 80* and HIV RNase H inh-2 45.
Screening COc1ccc(-c2nnc(N(C)C(=O)c3ccno3)s2)cc1 returned RmlC RmlD mix 22.
Screening CCCCn1c(CCC(=O)O)ccc1-c1cccs1 returned RmlC RmlD mix -12 and HIV RNase H inh-1 -10.
For O=C(O)c1ccccc1-c1ccccc1C(=O)NCCCO the results were RmlC RmlD mix 6.
Screening c1ccc(-c2ccccn2)nc1 returned RmlC RmlD mix -13 and HIV RNase H inh-1 0.
`Clc1ccccc1-c1nnc2sc(-c3ccc4c(c3)OCO4)nn12` gave RmlC RmlD mix 67, HIV RNase H inh-1 92* and HIV RNase H inh-2 inconclusive.
Screening Nc1ccc(Oc2ccc3nc(-c4ccccc4)c(-c4ccc([N+](=O)[O-])cc4)nc3c2)cc1 returned RmlC RmlD mix -18.
`CCOc1ccc(C2N(c3ccc(F)cc3)C(=O)C3CCCN32)cc1OC` (centres undefined) gave RmlC RmlD mix 3 and HIV RNase H inh-1 -10.
For N#CC1=C2SCN(Cc3ccco3)CN2C(=O)CC1c1ccccc1F (centres undefined) the results were RmlC RmlD mix -13.
COC(=O)c1c(-c2cccc3ccccc23)csc1NC(=O)Cc1ccc(OC)c(OC)c1 was read as RmlC RmlD mix -9.
`Cc1ccc(-c2cc(-c3ccccc3)[nH]c(=S)c2C#N)cc1` gave RmlC RmlD mix 0.
`CC(C)C(c1nnnn1C1CCCC1)N1c2ccccc2CC1C` (centres undefined) gave RmlC RmlD mix 2, HIV RNase H inh-1 74* and HIV RNase H inh-2 9.
`N#Cc1c(-c2cccnc2)c2c([nH]c1=S)CCCC2` gave RmlC RmlD mix -14, HIV RNase H inh-1 90* and HIV RNase H inh-2 69*.
O=C(O)CCc1ccc(-c2cccs2)o1 was read as RmlC RmlD mix -87, HIV RNase H inh-1 89* and HIV RNase H inh-2 22.
CC(Sc1ccc(Cl)cc1)C(=O)Nc1ccc(S(=O)(=O)N2CCOCC2)cc1 (centres undefined) was read as RmlC RmlD mix -9.
CCCCCCn1c(SCCC)nc2c1c(=O)[nH]c(=O)n2C was read as RmlC RmlD mix 5 and HIV RNase H inh-1 -2.
CC1CC(C)CN(S(=O)(=O)c2ccc(C(=O)Nc3nnc(-c4cccs4)o3)cc2)C1 (centres undefined) was read as HIV RNase H inh-1 74* and HIV RNase H inh-2 inconclusive.
Screening CCOC(=O)CCc1c(C)nc(SCCN2CCCC2)c(C#N)c1C returned RmlC RmlD mix -11 and HIV RNase H inh-1 4.
Screening COCc1cc(C)nc2sc(C(=O)OC)c(N)c12 returned RmlC RmlD mix 108 and HIV RNase H inh-1 -29.
Screening Nn1c(-c2ccco2)n[nH]c1=S returned RmlC RmlD mix -12 and HIV RNase H inh-1 49.
`Cc1nnc2sc(-c3ccncc3)nn12` gave RmlC RmlD mix 30 and HIV RNase H inh-1 -7.
Screening COc1cccc(-n2nnnc2SCC(=O)c2ccc(NC(C)=O)cc2)c1 returned RmlC RmlD mix 23 and HIV RNase H inh-1 13.
`CCCCP(=O)(O)CCC(=O)O` gave RmlC RmlD mix -12 and HIV RNase H inh-1 -5.
CCOC(=O)c1c(N)sc2c1CCCC2 was read as RmlC RmlD mix 1, HIV RNase H inh-1 85* and HIV RNase H inh-2 -1.
Fc1ccc(Sc2cc(Cl)c(-c3ccccc3)nn2)cc1 was read as RmlC RmlD mix -13.
Cc1ccc2cc3cc(C(=O)NCCC(C)C)oc3nc2c1 was read as HIV RNase H inh-1 -2.
`CCOc1ccc(C2C(C#N)=C(N)SC(N)=C2C#N)c(OCC)c1` gave RmlC RmlD mix 4, HIV RNase H inh-1 72* and HIV RNase H inh-2 19.
`COc1ccc(C(C)=O)cc1CSCCC#N` gave RmlC RmlD mix -15.
Screening Cc1ccc(-c2nnc3sc(-c4ccc5c(c4)OCCO5)nn23)cc1 returned HIV RNase H inh-1 1.
COc1ccc(-c2c3c([nH]c(=S)c2C#N)CCC3)cc1 was read as RmlC RmlD mix 12, HIV RNase H inh-1 81* and HIV RNase H inh-2 25.
`COc1cc(C(=O)Nc2cc(-c3nc4cc(C)ccc4o3)ccc2C)cc(OC)c1OC` gave HIV RNase H inh-1 8.
For O=C(Nc1ccc(F)cc1)Nc1nnc(-c2ccncc2)s1 the results were RmlC RmlD mix -4.
`COCCOC(=O)C1=C(C)NC(SCC(=O)NC(C)(C)C)=C(C#N)C1c1ccco1` (centres undefined) gave RmlC RmlD mix -7 and HIV RNase H inh-1 3.
For Cc1cc2nc(-c3ccc(SCC(=O)N4CCN(C(=O)c5ccco5)CC4)nc3)[nH]c2cc1C the results were RmlC RmlD mix 32, HIV RNase H inh-1 74* and HIV RNase H inh-2 45.
CCC1=C(OC(=O)N(CC)CC)N2C(=O)OC(=NCC3CC3)[C@]2(Cc2ccccc2)[C@H]2C1=CC[C@H]1C(=O)NC(=O)[C@H]12 was read as RmlC RmlD mix -7.
CCn1cc(C(=O)N2CCCC2)c(=O)c2cc(S(=O)(=O)N3CCOCC3)ccc21 was read as RmlC RmlD mix 8 and HIV RNase H inh-1 -1.
For O=C(NCc1ccc2c(c1)OCO2)c1c(O)c2cccc3c2n(c1=O)CCC3 the results were RmlC RmlD mix -2, HIV RNase H inh-1 72* and HIV RNase H inh-2 10.
`CCOC(=O)c1c(C)oc2c1c(C(c1ccncc1)N1CCOCC1)c(O)c1ccccc12` (centres undefined) gave RmlC RmlD mix 9, HIV RNase H inh-1 68* and HIV RNase H inh-2 6.
COc1ccc(Br)cc1/C=c1\sc2nc(-c3ccco3)nn2c1=O was read as RmlC RmlD mix 5, HIV RNase H inh-1 73* and HIV RNase H inh-2 inconclusive.
Cc1cccc(Nc2nnc(-c3ccc(C(=O)N4C[C@H]5C[C@H](C4)c4cccc(=O)n4C5)cc3)c3ccccc23)c1 was read as RmlC RmlD mix -4.
Screening Cc1cc2c(c(=O)n1CCc1ccccc1)C(c1ccco1)C(C#N)=C(N)O2 (centres undefined) returned RmlC RmlD mix 7.

Screening data deposited in PubChem by several laboratories.
